Experiment in all cases: DAPPL (digital affinity profiling via proximity ligation, sequencing); 10 mM Tris-HCl pH 7.5, 50 mM NaCl, 1 mM DTT, 4% glycerol, room temperature, 30 min; GST-TFs on glutathione beads, 16-mer random dsDNA library, 0.1% formaldehyde crosslink after washing; high values mean tight binding
Conditions in all cases: protein: recombinant; tags: N-terminal GST; dsDNA, one strand shown

The target of one experiment is T1, ELK1 (Homo sapiens, UniProt P19419 1-428).
T1 sequence: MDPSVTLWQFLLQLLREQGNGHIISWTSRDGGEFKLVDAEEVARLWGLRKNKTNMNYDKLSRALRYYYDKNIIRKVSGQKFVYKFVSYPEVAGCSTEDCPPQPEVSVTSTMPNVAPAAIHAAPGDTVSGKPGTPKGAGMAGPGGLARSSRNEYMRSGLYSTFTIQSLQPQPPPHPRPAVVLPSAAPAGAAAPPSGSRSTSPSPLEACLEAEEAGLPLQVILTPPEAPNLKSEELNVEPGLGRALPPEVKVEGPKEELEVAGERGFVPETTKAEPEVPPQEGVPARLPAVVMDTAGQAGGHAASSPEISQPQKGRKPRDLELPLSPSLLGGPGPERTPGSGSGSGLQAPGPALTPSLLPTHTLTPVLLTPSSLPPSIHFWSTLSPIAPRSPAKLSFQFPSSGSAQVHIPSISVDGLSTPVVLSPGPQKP
The procedure, abridged: (§1)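 GST fusions of human transcription factors were expressed in yeast and captured with glutathione beads. Once given DNA barcodes and pooled alongside a tag-only sample, they were incubated for 30 min at room temperature with 200 nmole of a random double-stranded 16-mer DNA library in Tris/NaCl/DTT/glycerol buffer, then washed, crosslinked (0.1% formaldehyde), proximity-ligated, PCR-amplified and sequenced on an Illumina NextSeq500. The binding signal of each hexamer is its read frequency for a factor divided by its frequency for the tag-only sample.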

A further experiment deals with T2, GABPA (Homo sapiens, UniProt Q06546 1-454).
T2 sequence: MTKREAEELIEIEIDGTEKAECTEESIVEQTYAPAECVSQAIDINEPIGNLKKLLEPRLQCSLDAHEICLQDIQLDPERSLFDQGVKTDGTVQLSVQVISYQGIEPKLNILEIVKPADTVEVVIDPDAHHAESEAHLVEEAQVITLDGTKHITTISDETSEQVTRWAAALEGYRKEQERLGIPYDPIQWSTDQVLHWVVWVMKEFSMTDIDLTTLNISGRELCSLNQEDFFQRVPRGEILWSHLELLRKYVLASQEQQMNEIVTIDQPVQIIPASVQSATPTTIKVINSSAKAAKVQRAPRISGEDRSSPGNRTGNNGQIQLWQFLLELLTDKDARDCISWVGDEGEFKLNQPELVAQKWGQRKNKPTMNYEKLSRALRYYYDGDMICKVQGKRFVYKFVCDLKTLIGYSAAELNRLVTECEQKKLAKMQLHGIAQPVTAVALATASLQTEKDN
Summed up:
as §1

The target of another experiment is T3, ERG (Homo sapiens, UniProt P11308 1-479).
T3 sequence: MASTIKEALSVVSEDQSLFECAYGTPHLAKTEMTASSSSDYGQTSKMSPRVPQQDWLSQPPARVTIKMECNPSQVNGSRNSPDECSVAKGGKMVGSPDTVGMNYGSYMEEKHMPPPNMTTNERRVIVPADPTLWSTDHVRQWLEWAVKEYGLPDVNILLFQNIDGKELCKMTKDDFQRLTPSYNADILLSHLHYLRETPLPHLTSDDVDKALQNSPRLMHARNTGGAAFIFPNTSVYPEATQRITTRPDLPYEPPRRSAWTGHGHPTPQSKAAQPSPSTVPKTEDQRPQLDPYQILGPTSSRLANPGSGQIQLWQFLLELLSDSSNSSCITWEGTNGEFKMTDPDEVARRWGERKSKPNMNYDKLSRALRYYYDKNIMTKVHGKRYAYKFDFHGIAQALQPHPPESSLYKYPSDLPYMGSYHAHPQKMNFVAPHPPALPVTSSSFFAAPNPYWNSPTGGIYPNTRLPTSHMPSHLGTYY
The procedure, abridged:
as §1

For another experiment, the target named is ELF1 (Homo sapiens, UniProt P32519 1-619). The procedure, abridged: as §1
ELF1, sequence (P32519 whole entry): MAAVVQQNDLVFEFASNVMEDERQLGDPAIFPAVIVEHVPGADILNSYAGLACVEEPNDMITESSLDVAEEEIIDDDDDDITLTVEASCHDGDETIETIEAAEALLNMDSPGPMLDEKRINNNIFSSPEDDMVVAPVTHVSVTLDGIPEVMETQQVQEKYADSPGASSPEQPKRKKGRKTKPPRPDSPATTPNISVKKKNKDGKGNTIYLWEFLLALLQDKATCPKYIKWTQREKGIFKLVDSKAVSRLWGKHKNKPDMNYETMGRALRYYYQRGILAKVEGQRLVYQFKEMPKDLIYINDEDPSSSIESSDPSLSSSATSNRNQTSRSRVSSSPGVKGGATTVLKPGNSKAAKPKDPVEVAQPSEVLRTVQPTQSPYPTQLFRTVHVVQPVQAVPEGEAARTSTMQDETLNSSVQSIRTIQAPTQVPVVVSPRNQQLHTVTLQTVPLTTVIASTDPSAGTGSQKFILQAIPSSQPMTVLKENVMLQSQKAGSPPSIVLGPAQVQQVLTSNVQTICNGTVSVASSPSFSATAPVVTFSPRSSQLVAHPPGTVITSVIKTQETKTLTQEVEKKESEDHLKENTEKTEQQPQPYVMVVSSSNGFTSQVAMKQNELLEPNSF
In another experiment the target is T4, EHF (Homo sapiens, UniProt Q9NZC4 1-300).
T4 sequence: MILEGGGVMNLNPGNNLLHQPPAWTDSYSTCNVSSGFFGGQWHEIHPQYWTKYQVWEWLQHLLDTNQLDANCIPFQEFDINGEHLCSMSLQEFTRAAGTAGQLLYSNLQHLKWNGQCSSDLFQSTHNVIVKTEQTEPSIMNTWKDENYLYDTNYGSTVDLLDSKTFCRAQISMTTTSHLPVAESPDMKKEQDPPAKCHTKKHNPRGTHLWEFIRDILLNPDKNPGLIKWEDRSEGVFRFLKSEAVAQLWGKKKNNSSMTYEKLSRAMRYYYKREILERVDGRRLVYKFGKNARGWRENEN
Summed up: as §1

A further experiment deals with T5, FEV (Homo sapiens, UniProt Q99581 1-238).
T5 sequence: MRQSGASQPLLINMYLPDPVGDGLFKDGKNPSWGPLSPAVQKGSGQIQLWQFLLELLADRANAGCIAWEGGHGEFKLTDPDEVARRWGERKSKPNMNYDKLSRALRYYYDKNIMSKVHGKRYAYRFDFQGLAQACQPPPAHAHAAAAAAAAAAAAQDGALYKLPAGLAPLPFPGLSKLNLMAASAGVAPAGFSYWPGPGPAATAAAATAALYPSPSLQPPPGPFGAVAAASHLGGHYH
Summed up:
as §1

A further experiment addresses ETV5 (Homo sapiens, UniProt P41161 1-510). The procedure, abridged:
as §1

The target in the next experiment is ELF4 (Homo sapiens, UniProt Q99607 1-663). Summed up: as §1
ELF4, sequence (Q99607 whole entry): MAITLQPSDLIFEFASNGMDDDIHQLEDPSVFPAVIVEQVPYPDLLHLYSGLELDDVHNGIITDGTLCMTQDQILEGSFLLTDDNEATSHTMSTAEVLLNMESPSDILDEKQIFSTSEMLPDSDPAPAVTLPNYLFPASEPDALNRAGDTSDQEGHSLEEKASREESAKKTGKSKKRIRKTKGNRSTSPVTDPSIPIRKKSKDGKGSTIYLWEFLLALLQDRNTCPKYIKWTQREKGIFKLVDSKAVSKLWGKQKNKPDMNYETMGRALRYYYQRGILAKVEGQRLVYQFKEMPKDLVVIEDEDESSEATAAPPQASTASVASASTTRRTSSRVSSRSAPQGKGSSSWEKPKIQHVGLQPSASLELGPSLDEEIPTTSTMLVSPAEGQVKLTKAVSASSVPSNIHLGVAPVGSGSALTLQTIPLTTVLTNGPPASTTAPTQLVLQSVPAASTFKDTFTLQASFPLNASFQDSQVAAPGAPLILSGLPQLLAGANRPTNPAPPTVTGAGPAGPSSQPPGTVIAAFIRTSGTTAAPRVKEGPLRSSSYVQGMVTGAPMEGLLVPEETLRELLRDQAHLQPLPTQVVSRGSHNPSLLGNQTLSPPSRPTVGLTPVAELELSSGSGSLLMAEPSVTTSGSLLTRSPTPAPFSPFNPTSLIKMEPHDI
A further experiment has as its target T6, ETV2 (Homo sapiens, UniProt O00321 1-342).
T6 sequence: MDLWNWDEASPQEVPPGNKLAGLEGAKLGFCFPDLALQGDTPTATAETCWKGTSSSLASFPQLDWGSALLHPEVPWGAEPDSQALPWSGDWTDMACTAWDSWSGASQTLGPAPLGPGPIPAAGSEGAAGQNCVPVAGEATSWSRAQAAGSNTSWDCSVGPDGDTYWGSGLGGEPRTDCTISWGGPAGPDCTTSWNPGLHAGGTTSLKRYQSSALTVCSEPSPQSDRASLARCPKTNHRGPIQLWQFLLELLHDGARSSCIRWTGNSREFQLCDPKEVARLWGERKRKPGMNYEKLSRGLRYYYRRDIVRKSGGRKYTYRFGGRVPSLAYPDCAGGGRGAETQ
The procedure, abridged:
as §1

The next experiment addresses T7, ELF3 (Homo sapiens, UniProt P78545 1-371).
T7 sequence: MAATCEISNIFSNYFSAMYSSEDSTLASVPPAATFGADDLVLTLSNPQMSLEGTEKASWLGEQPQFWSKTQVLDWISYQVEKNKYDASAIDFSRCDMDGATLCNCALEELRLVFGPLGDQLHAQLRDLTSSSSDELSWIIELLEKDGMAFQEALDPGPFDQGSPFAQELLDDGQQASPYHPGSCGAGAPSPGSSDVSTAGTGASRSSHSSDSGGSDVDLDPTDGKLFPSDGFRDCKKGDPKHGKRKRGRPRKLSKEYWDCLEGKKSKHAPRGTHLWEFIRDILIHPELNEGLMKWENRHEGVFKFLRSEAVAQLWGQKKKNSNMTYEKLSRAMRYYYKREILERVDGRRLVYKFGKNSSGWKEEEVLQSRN
The procedure, abridged: as §1

The next experiment concerns the target ETV1 (Homo sapiens, UniProt P50549 1-477). The procedure, abridged:
as §1

Another experiment has as its target T8, ETV3L (Homo sapiens, UniProt Q6ZN32 1-361).
T8 sequence: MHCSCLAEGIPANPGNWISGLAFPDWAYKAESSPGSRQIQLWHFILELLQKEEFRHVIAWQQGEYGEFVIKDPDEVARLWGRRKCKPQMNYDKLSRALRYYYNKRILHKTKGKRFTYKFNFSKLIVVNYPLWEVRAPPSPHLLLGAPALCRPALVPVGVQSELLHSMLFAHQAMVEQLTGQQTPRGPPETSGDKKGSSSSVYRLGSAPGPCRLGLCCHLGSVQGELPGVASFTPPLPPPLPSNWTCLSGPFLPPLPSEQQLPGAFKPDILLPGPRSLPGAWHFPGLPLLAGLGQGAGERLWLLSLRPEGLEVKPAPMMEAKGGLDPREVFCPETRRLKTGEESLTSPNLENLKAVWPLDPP
The procedure, abridged:
as §1

Another experiment concerns the target T9, SPDEF (Homo sapiens, UniProt O95238 1-335).
T9 sequence: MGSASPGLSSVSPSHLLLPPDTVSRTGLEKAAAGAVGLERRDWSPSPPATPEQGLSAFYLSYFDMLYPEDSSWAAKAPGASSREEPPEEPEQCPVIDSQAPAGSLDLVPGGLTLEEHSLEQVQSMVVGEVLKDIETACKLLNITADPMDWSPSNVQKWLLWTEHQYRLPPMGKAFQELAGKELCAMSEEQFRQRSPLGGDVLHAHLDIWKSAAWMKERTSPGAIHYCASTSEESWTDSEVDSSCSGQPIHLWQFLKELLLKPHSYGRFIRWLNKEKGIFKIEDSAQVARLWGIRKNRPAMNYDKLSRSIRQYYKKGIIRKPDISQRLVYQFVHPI
Summed up:
as §1

Another experiment concerns the target T10, ETV7 (Homo sapiens, UniProt Q9Y603 1-341).
T10 sequence: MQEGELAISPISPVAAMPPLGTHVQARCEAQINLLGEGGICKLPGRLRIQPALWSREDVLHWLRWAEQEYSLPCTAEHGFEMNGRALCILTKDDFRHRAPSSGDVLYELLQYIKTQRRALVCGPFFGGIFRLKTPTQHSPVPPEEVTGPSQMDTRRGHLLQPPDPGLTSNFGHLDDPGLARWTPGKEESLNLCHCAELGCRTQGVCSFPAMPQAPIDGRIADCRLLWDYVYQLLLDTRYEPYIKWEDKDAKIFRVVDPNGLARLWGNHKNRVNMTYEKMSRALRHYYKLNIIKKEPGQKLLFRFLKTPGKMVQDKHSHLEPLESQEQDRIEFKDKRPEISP
Summed up:
as §1

A further experiment addresses T11, ETV3 (Homo sapiens, UniProt P41162-2 1-143).
T11 sequence: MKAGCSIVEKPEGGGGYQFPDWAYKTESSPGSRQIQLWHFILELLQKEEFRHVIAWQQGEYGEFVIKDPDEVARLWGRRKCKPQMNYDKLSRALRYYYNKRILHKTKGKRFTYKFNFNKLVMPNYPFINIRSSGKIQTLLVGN
Summed up:
as §1

The target in the next experiment is ETV6 (Homo sapiens, UniProt P41212 1-452). The procedure, abridged:
as §1

The record followed here is paper PMC7862700, “An all-to-all approach to the identification of sequence-specific readers for epigenetic DNA modifications on cytosine”.

ETV6, sequence (P41212 whole entry): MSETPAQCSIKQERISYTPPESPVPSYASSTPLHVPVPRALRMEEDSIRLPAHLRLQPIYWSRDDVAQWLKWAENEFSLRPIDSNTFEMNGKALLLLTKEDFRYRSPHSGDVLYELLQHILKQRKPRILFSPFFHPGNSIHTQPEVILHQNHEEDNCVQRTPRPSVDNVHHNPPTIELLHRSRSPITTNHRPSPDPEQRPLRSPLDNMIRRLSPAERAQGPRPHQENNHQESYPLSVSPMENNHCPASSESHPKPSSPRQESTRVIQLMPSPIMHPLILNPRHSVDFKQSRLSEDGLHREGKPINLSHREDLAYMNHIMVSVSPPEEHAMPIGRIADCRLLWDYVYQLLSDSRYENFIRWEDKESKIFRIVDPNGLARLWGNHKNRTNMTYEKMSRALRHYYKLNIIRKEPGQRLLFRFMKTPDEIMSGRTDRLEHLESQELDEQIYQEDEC
ETV1, sequence (P50549 whole entry): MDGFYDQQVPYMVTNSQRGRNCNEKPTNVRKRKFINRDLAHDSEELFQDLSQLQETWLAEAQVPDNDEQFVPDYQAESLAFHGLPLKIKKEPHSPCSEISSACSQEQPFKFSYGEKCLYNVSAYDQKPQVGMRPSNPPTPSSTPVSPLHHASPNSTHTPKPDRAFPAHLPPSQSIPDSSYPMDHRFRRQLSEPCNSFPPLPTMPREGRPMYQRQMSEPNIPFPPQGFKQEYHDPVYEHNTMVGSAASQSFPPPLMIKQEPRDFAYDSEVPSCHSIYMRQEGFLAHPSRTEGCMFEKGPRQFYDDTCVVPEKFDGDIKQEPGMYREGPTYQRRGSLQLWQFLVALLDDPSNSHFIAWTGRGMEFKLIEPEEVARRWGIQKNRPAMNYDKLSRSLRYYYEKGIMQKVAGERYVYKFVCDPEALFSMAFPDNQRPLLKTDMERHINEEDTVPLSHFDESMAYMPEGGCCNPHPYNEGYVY
ETV5, sequence (P41161 whole entry): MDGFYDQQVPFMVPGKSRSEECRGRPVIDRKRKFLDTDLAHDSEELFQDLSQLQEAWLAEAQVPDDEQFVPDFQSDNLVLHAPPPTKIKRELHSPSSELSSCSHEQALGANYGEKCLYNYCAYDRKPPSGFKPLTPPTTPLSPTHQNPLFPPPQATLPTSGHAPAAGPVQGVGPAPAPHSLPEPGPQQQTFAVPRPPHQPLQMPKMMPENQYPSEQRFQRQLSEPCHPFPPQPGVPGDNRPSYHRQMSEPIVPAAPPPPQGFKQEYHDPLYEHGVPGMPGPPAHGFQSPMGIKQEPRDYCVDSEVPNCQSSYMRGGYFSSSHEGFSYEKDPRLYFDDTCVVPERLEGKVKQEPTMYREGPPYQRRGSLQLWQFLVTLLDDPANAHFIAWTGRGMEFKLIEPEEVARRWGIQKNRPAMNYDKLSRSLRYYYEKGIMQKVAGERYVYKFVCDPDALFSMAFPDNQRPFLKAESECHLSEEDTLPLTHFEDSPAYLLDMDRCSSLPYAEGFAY

With CGCCGG, the binding signal with ELK1 was 1.21 fold enrichment (6-mer frequency, TF over GST control); with GABPA, 1.14 fold enrichment (6-mer frequency, TF over GST control); with ERG it was 1.19 fold enrichment (6-mer frequency, TF over GST control); with ELF1 it was 1.03 fold enrichment (6-mer frequency, TF over GST control); in the experiment with EHF it was 1.19 fold enrichment (6-mer frequency, TF over GST control); in the experiment with FEV it was 1.4 fold enrichment (6-mer frequency, TF over GST control). For the same sequence, the binding signal is 1.15 fold enrichment (6-mer frequency, TF over GST control) with ETV5; 1.02 fold enrichment (6-mer frequency, TF over GST control) with ELF4; 1.06 fold enrichment (6-mer frequency, TF over GST control) with ETV2; 1.13 fold enrichment (6-mer frequency, TF over GST control) in the experiment with ELF3; 1.02 fold enrichment (6-mer frequency, TF over GST control) with ETV1; 1.06 fold enrichment (6-mer frequency, TF over GST control) in the experiment with ETV3L. In addition, the binding signal is 1.05 fold enrichment (6-mer frequency, TF over GST control) with SPDEF; 1.08 fold enrichment (6-mer frequency, TF over GST control) in the experiment with ETV7; 1.1 fold enrichment (6-mer frequency, TF over GST control) with ETV3; 1.05 fold enrichment (6-mer frequency, TF over GST control) with ETV6.
